Rows were chosen to be rich in hits. Some 2% of all compounds tested hit in one or more screens of this group.
PAX8 inh HTS – inhibitors of PAX8 transcriptional activity in RMG-I cells | RMG-I TPO-luciferase reporter, SteadyGlo, 24 h | inhibition, % at 12.6 µM | 1.2% of 360,000 active;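 active = mean replicate inhibition at least 60% with every replicate also reaching 60%; inconclusive = only one of the two criteria is met; inactive = mean below 60% and not all replicates reaching 60%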;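 note: luciferase light reporting Pax8 driven TPO promoter activity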
KKLEB cytotox – CF airway cell cytotoxicity counter-screen | KKLEB CF airway cells viability, ATPlite luminescence, overnight; stronger effect = lower value; cells stimulated with P. aeruginosa culture filtrate | activity change (cytotoxicity), % at 5 µM | 0.36% of 360,000 active | AID 602141;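 active = corrected activity change at or below -50% at 5 µM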
EWS-Fli block – inhibitors of EWS/Fli oncoprotein transcriptional activity. A673 NR0B1-luciferase reporter, viability-normalised. inhibition, % at 12.6 µM. 0.67% of 350,000 active. AID 651661;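 active = mean inhibition of at least 50% after viability correction, with every replicate also passing that limit; inconclusive = mean reaches 50% but only one of two replicates passes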;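 note: firefly luciferase signal divided by Alamar Blue viability fluorescence both relative to DMSO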
Shn3 inh set2 – inhibitors of Schnurri-3 3'UTR reporter in osteoblasts; Clone20 osteoblast Shn3 3'UTR firefly luciferase, 24 h; inhibition, % at 12.5 µM; 0.52% of 360,000 active; AID 588674;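 active = mean inhibition of at least 75% with every replicate also reaching 75%; inconclusive = mean inhibition at least 75% but some replicate below; inactive = mean inhibition below 75%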
LGR2 antag – Drosophila LGR2 receptor signaling inhibition; HEK293 LGR2, CRE-luciferase, bursicon-stimulated, 4 h; inhibition, % at 9.99 µM; 0.35% of 380,000 active; AID 720647;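 active = drop in luminescence signal, shown as inhibition above about 50% in the replicate tests, limit read from the data, passing the limit was not always enough; inconclusive = probably only some replicates passing the limit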;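 note: agonist challenge used bursicon conditioned medium at about half maximal strength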
CF NFkB block – cystic fibrosis NF-kB activation inhibition; 0.86% of 360,000 active; KKLEB NF-kB-GFP reporter, PAF-induced, GFP fluorescence overnight; inhibition, % at 5 µM; AID 588850;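 active = at least 50% inhibition at 5 µM, scaled per plate between neutral and stimulator controls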;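 note: PAF is a Pseudomonas aeruginosa culture filtrate used as stimulus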
Large screens that a line does not name were inactive.

O=C(C[C@@H]1CC[C@H]2[C@@H](COC[C@@H](O)CN2CC2CCCCC2)O1)NCc1ccc(F)cc1	EWS-Fli block 69.7 (no result: KKLEB cytotox, Shn3 inh set2, CF NFkB block)
Cc1cc(C)c2nc(NNC(=O)c3ccc(S(=O)(=O)N4CC(C)CC(C)C4)cc3)sc2c1 (centres undefined)	Shn3 inh set2 89.7 (no result: LGR2 antag)
C[C@@H]1CN([C@@H](C)CO)C(=O)Cc2cc(NC(=O)NC3CCCCC3)ccc2O[C@@H]1CN(C)C(=O)NC1CCCCC1	none (no result: PAX8 inh HTS, KKLEB cytotox, Shn3 inh set2, CF NFkB block)
Cc1ccc(Cn2ccsc2=NC(=O)COC(=O)c2ccc(NC(=O)CC#N)cc2)cc1	none
CCn1c2ccccc2c2cc(NC(=O)C(C)OC(=O)c3ccc(NC(=O)CC#N)cc3)ccc21 (centres undefined)	KKLEB cytotox -65
COc1ccc(OC)c(COC(=O)c2cc([N+](=O)[O-])ccc2N2CCOCC2)c1	EWS-Fli block 65
C[C@@H]1CN([C@H](C)CO)C(=O)c2cc(NC(=O)Nc3ccc(C(F)(F)F)cc3)ccc2O[C@@H](C)CCCCO[C@H]1CN(C)C(=O)Nc1ccc(F)cc1	PAX8 inh HTS 84 (no result: KKLEB cytotox, Shn3 inh set2, CF NFkB block)
COc1ccc(NC(=O)CCS(=O)(=O)c2ccccc2Cl)cc1S(=O)(=O)Nc1ccc(Cl)cc1	EWS-Fli block 57.4
O=C1C=CC(=O)N1CCCCCCCCCCN1C(=O)C=CC1=O	PAX8 inh HTS 67.8, Shn3 inh set2 93.2, CF NFkB block 73.9
COc1ccc(NC(=O)CCC(=O)c2cccs2)cc1S(=O)(=O)Nc1ccc(Cl)cc1	none
CC/C(=N/Nc1ccccc1)c1cnnc(-c2ccccc2)n1	KKLEB cytotox -51 (no result: PAX8 inh HTS, EWS-Fli block, LGR2 antag)
Cc1ccc(-c2nnc(-c3ccc(NC(=O)Cc4cccs4)cc3)o2)cc1	KKLEB cytotox -77.2, CF NFkB block 71.1 (no result: PAX8 inh HTS, EWS-Fli block)
CN1C(=O)N(C)C2(c3ccccc3)NC(=O)NC12c1ccccc1 (centres undefined)	none (no result: PAX8 inh HTS, EWS-Fli block, LGR2 antag)
C[C@@H]1CCCCO[C@@H](CN(C)S(=O)(=O)c2cccs2)[C@H](C)CN([C@@H](C)CO)C(=O)c2cc(NS(=O)(=O)c3ccc(Cl)cc3)ccc2O1	PAX8 inh HTS 70.5 (no result: KKLEB cytotox, Shn3 inh set2, CF NFkB block)
C[C@@H]1CN([C@@H](C)CO)C(=O)c2cc(C#CCN(C)C)cnc2O[C@@H]1CN(C)Cc1ccc(C(=O)O)cc1	none (no result: KKLEB cytotox, Shn3 inh set2, CF NFkB block)
C[C@H](CO)N1C[C@H](C)[C@H](CN(C)C(=O)NC2CCCCC2)Oc2ccc(NC(=O)CCN3CCOCC3)cc2CC1=O	none (no result: KKLEB cytotox, Shn3 inh set2, CF NFkB block)
C[C@H](CO)N1C[C@H](C)[C@H](CN(C)C(=O)Nc2ccc(F)cc2)Oc2c(NC(=O)Nc3ccc(F)cc3)cccc2C1=O	none (no result: PAX8 inh HTS, KKLEB cytotox, Shn3 inh set2, CF NFkB block)
CCS(=O)(=O)Nc1ccc2c(c1)C(=O)N(C)[C@H]1CC[C@@H](CC(=O)OC)O[C@@H]1CO2	none (no result: KKLEB cytotox, Shn3 inh set2, CF NFkB block)
COC(=O)c1cc(OC)c(OC)cc1NCC(=O)Nc1ccc(C)cc1	LGR2 antag 50.5
COc1ccccc1NC(=O)N1CCCCN2[C@H](C1)[C@@H](c1ccc(-c3cccc(C#N)c3)cc1)[C@@H]2CO	PAX8 inh HTS 83.4 (no result: KKLEB cytotox, Shn3 inh set2, CF NFkB block)
COc1ccc(NC(=O)C2Cc3c(-c4cccc(C(C)=O)c4)ccnc3O2)cc1OC (centres undefined)	Shn3 inh set2 91
C[C@H]1CN([C@@H](C)CO)C(=O)c2cc(NC(=O)C3CCCCC3)ccc2O[C@@H]1CN(C)Cc1ccc(C(F)(F)F)cc1	none (no result: PAX8 inh HTS, KKLEB cytotox, Shn3 inh set2, CF NFkB block)
COC(=O)N1C(=O)[C@](c2ccc(Cl)cc2)(C(C)C)N1C(=O)OC	CF NFkB block 66.2
C[C@@H]1CN([C@H](C)CO)C(=O)c2cc(NC(=O)Cc3ccccc3)ccc2O[C@@H](C)CCCCO[C@H]1CN(C)Cc1ccc(C(F)(F)F)cc1	PAX8 inh HTS 80 (no result: KKLEB cytotox, Shn3 inh set2, CF NFkB block)
COc1ccc(-n2nnnc2SCC(=O)NC2CC2)cc1	PAX8 inh HTS 75
C[C@H](CO)N1C[C@H](C)[C@@H](CN(C)CC2CCOCC2)Oc2ncc(C#CCc3ccccc3)cc2C1=O	none (no result: KKLEB cytotox, Shn3 inh set2, CF NFkB block)
O=C(Nc1cccc(-c2nc3ccccc3[nH]2)c1)c1cccc(NC(=O)c2ccco2)c1	KKLEB cytotox -59.1 (no result: PAX8 inh HTS, EWS-Fli block, LGR2 antag)
Cc1cccc[n+]1CC(=O)/C=C1\N(C)c2ccccc2C1(C)C	EWS-Fli block 75
COc1ccccc1C#Cc1ccc([C@H]2[C@@H](CO)N(C(=O)C3CCCCC3)[C@H]2C#N)cc1	PAX8 inh HTS 90.3 (no result: KKLEB cytotox, Shn3 inh set2, CF NFkB block)
Cc1noc(C)c1NC(=O)Nc1ccc2c(c1)C(=O)N([C@H](C)CO)C[C@@H](C)[C@H](CN(C)C)OCCCC[C@@H](C)O2	none (no result: KKLEB cytotox, Shn3 inh set2, CF NFkB block)
Cc1noc(C)c1NC(=O)Nc1ccc2c(c1)C(=O)N([C@@H](C)CO)C[C@H](C)[C@H](CN(C)C)O2	none (no result: KKLEB cytotox, Shn3 inh set2, CF NFkB block)
O=C(c1ccc(Br)cc1)C(CN1CCOCC1)c1ccccc1 (centres undefined)	KKLEB cytotox -64, Shn3 inh set2 96, CF NFkB block 62
Cc1ccc(NC2=CC(=O)C(=O)c3ccccc32)cc1	CF NFkB block 59 (no result: EWS-Fli block, LGR2 antag)
O=C(O)c1ccc(NC2=C/C(=N/S(=O)(=O)c3cccs3)c3ccccc3C2=O)cc1	LGR2 antag inconclusive, CF NFkB block 87
Cc1ccc(-n2ncc3c(=O)n(CC(=O)N4CCN(c5ccccc5)CC4)cnc32)cc1	none
O=C(C[C@H]1CC[C@H]2[C@@H](COC[C@H](O)CN2Cc2cccc(C(F)(F)F)c2)O1)NCc1ccc(Cl)cc1	PAX8 inh HTS 69.8 (no result: KKLEB cytotox, Shn3 inh set2, CF NFkB block)
CN(CCOc1ccc(Cl)cc1)C(=O)c1cccc(S(=O)(=O)N2CCN(c3ccc(F)cc3)CC2)c1	Shn3 inh set2 89 (no result: PAX8 inh HTS, EWS-Fli block, LGR2 antag)
CCC(=O)N1[C@H](CO)[C@H](c2ccc(C#CC3(O)CCCC3)cc2)[C@@H]1CNC(C)=O	none (no result: PAX8 inh HTS, KKLEB cytotox, EWS-Fli block, Shn3 inh set2, CF NFkB block)
CCN1c2ccccc2N(C)C1(C)c1ccccc1 (centres undefined)	Shn3 inh set2 89.1 (no result: PAX8 inh HTS, EWS-Fli block, LGR2 antag)
C[C@H]1CN([C@@H](C)CO)C(=O)c2cc(NC(=O)Nc3ccc(C(F)(F)F)cc3)ccc2O[C@@H]1CN(C)Cc1ccc2c(c1)OCO2	none (no result: PAX8 inh HTS, KKLEB cytotox, Shn3 inh set2, CF NFkB block)
Cc1ccccc1-c1ccc([C@H]2[C@@H](CO)N3CCCCN(C(=O)NC4CCCC4)C[C@@H]23)cc1	none (no result: KKLEB cytotox, Shn3 inh set2, CF NFkB block)
CN(C)C(=O)c1cccc(-c2ccc([C@H]3[C@@H](CO)N(C(=O)C4CCCCC4)[C@H]3C#N)cc2)c1	none (no result: KKLEB cytotox, Shn3 inh set2, CF NFkB block)
O=C(CCc1ccccc1)NC1(Cc2ccccc2)CCN(CCc2cccs2)C1=O (centres undefined)	none
Cc1ccc(Nc2cc(C)nc(NCc3ccccc3)n2)cc1	none (no result: LGR2 antag)
Cc1ccccc1COC(=O)c1cc([N+](=O)[O-])ccc1N1CCOCC1	none (no result: EWS-Fli block)
CCS(=O)(=O)N1CC(=O)N2[C@H](CO)[C@@H](c3ccc(-c4ccc(C)cc4)cc3)[C@H]2C1	none (no result: KKLEB cytotox, Shn3 inh set2, CF NFkB block)
CCCCNC(=O)c1sc(=S)n2c1[nH]c(=O)c1ccc(C(=O)NCCc3ccc(OC)c(OC)c3)cc12	none (no result: PAX8 inh HTS, EWS-Fli block, LGR2 antag)
COc1ccccc1N(Cc1ccccc1)S(=O)(=O)c1cccc(C(=O)Nc2ncccc2C)c1	none

Compound activity: PubChem, several laboratories
